# Inconclusive results are not listed. The source made the active and inactive calls. Calls come from the whole dose curve. Square brackets hold non-standard residues; d marks the D form. Peptide text beside a SMILES is read from it. pGlu = O=C1CC[C@@H](C(=O)O)N1
# Experiment: cAMP Responsive Elements (CRE) small molecule agonists, cell-based qHTS assay (AID 1963590)
# Conditions: CRE-bla HEK293T, beta-lactamase FRET ratio, 3 h; series mostly up to 92.4 µM; activation: at the top concentration
# From the text: U.S. Tox21 Program National Center for Advancing Translational Sciences [NCATS] Division of Preclinical Innovation [DPI] U.S. Environmental Protection Agency [EPA] National Institutes of Environmental Health Sciences [NIEHS] National Toxicology Program [NTP] U.S. Food and Drug Administration [FDA] Tox21 Assay Overview: CREB (cyclic-AMP Responsive Element Binding Protein) is a cellular transcription factor. It binds to certain DNA sequences called cAMP Responsive Elements (CRE) and regulates the transcription of the genes. […] This cell line can be used to find agonists/antagonists of the cyclic AMP signaling pathway. The activation of the report gene under culture conditions can be detected by fluorescence intensity. This cell line has been used to screen the Tox21 10K compound library to identify agonists that induce oxidative stress.
# Tox21 Assay Protocol Summary: CRE-bla Hek 293T cells were suspended in assay medium (DMEM containing 10% dialyzed FBS, 0.1 mM NEAA, 1 mM sodium pyruvate and 25 mM HEPES) and dispensed at 2,000 cells/5 uL /well into 1536-well black wall/clear bottom plates using a Multidrop Combi (ThermoFisher Scientific, Waltham, MA) dispenser. After the assay plates were incubated at 37 C/5% CO2 for 18 hrs, 23 nL of compounds dissolved in DMSO, positive controls or DMSO only was transferred to the assay plate by a pintool workstation (Kalypsys, San Diego, CA). After the plates were incubated at 37 C/5% CO2 for 3 hrs, 1 uL of LiveBLAzer B/G FRET substrate (Invitrogen, Carlsbad, CA) was added to each well using Bioraptr Flying Reagent Dispenser (FRD, Aurora Discovery, San Diego, CA). The plates were incubated at room temperature for 2 h.
# % is set by controls: 0 for no effect and ±100 for the full control effect.
row,SMILES,activation
1,CCCCCCCCC(CO)CCCCCC (stereo not given),-1.72% (inactive)
2,CCc1cccc(N(C)C(N)=Nc2cccc3ccccc23)c1,-2.28% [at 42.5 µM] (inactive)
3,Nc1cccc([N+](=O)[O-])c1,-1.58% (inactive)
4,COP(=O)(OC)OC(c1ccc(Cl)cc1)P(=O)(OC)OC (stereo not given),0.0258% [at 42.5 µM] (inactive)
5,CC(C)CCCCCOC(=O)CCCCC(=O)OCCCCCC(C)C,-1.64% (inactive)
6,C/C=C1\[C@H]2C=C(C)C[C@]1(N)c1ccc(=O)[nH]c1C2,-0.045% [at 42.5 µM] (inactive)
7,Cc1oc2c(NC(=O)c3c(Cl)cccc3Cl)cccc2c1C(C)(C)O,11.3% (inactive)
8,NC(=O)c1cc[n+](CC2=C(C(=O)[O-])N3C(=O)[C@@H](NC(=O)Cc4cccs4)[C@H]3SC2)cc1,-0.0122% [at 42.5 µM] (inactive)
9,Cc1cc(Cl)c(C)cc1Cl,0.376% (inactive)
10,COC(=O)CC(C)=O,-0.422% (inactive)
11,Cc1ccc(NC(=O)c2ccc(CN3CCN(C)CC3)cc2)cc1Nc1nccc(-c2cccnc2)n1,11.2% [at 42.5 µM] (inactive)
12,CN(C)CCOc1ccccc1Cc1ccccc1,-4.16% [at 42.5 µM] (inactive)
13,NC(Cc1ccc(F)cc1)C(=O)O (stereo not given),-1.9% [at 8.39 µM] (inactive)
14,CCOc1ccc(NC(C)=O)cc1N,0.194% (inactive)
15,CC(=O)Nc1cccc(N)c1,0.0341% (inactive)
16,COC=O,-0.656% [at 8.39 µM] (inactive)
17,NC(N)=NCCC[C@H](N)C(=O)O,4.27% [at 8.39 µM] (inactive)
18,c1cc2ccc3ccc4ccc5cccc6c(c1)c2c3c4c56,6.38% [at 3.27 µM] (inactive)
19,NC(N)=NS(=O)(=O)c1ccc(N)cc1,-1.15% [at 42.5 µM] (inactive)
20,O=[N+]([O-])c1cccc(C(F)(F)F)c1,-0.0122% (inactive)

row,SMILES,activation
1,CC(=O)OC(C)OC(C)=O,1.09% (inactive)
2,CCCCCCCCC(CCCCCC)C(=O)O (stereo not given),0.0659% (inactive)
3,O=C(CCCCCCC(=O)Nc1ccccc1)NO,11.2% [at 42.5 µM] (inactive)
4,CC(=O)OCC(=O)[C@@]1(O)[C@H](C)C[C@H]2[C@@H]3CCC4=CC(=O)C=C[C@]4(C)[C@@]3(F)[C@@H](O)C[C@@]21C,2.77% [at 42.5 µM] (inactive)
5,C1CCOC1,0.272% (inactive)
6,CCCCN1C[C@H](O)[C@@H](O)[C@H](O)[C@H]1CO,-0.159% [at 42.5 µM] (inactive)
7,CCOc1ccc(O)cc1,2.86% (inactive)
8,CN(C)c1ccncc1,0.033% (inactive)
9,CCCC(=O)O[C@]1(C(=O)CO)CC[C@H]2[C@@H]3CCC4=CC(=O)CC[C@]4(C)[C@H]3[C@@H](O)C[C@@]21C,6.83% [at 42.5 µM] (inactive)
10,COc1ccc(OC)c(Cl)c1,-0.145% (inactive)
11,CC(CN)CCCN (stereo not given),0.257% (inactive)
12,Cc1ccc(C(N)=O)cc1N,-1.18% (inactive)
13,O=C(Cl)c1cc(C(=O)Cl)cc(C(=O)Cl)c1,0.424% (inactive)
14,O/N=C/C=N/O,0.184% (inactive)
15,Oc1cc2c(cc1O)[C@H]1c3ccc(O)c(O)c3OC[C@@]1(O)C2,-2.17% (inactive)
16,SCCOCCOCCS,4.96% (inactive)
17,CCNC(=O)[C@@H]1CCCN1C(=O)[C@H](CCCN=C(N)N)NC(=O)[C@H](CC(C)C)NC(=O)CNC(=O)[C@H](Cc1ccc(O)cc1)NC(=O)[C@H](CO)NC(=O)[C@H](Cc1c[nH]c2ccccc12)NC(=O)[C@H](Cc1cnc[nH]1)NC(=O)[C@@H]1CCC(=O)N1 ([pGlu]HWSYGLRP-NHEt),0.321% [at 42.5 µM] (inactive)
18,NCCCC(O)(P(=O)(O)O)P(=O)(O)O,-0.659% [at 42.5 µM] (inactive)
19,CCCCCCCCCCCCCCCCN,1.06% [at 42.5 µM] (inactive)
20,CCOc1ccc(NS(=O)(=O)c2ccc(N)cc2)nn1,-0.404% [at 42.5 µM] (inactive)

# From PubChem BioAssay (Tox21)
